Sampled rows, rich in hits. Any-hit rate of the full collection: about 2.8%.
PG9 Ab binder: small molecules binding HIV-1 gp120 antibody PG9 | 0.43% of 360,000 active | TR-FRET gp120-PG9 antibody binding | inhibition, % at 6.7 µM; in the data active = inhibition above about 8.5%
PP1 counter: blocks human PP1-alpha phosphatase, a PP5 counter-screen; P62136; purified PP1alpha, OMFP fluorescence; inhibition, % at 6.7 µM; 0.9% of 320,000 active; AID 2235;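 active = inhibition above the mean inhibition of all tested compounds plus 3 SD, computed separately for each screening campaign, cut at about 15% in these data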
KLK7 zymogen act: activators of human kallikrein-7 zymogen. AID 652039. purified proKLK7, EDANS-DABCYL substrate fluorescence; 100% is mature enzyme control, 0% vehicle. activation, % at 7 µM. 0.9% of 370,000 active. P49862;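 active = activation above the mean of all tested compounds plus 3 SD, computed per campaign excluding outliers beyond control limits, cut at about 13% in these data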
PP5 primary: inhibitors of human protein phosphatase 5 (PP5); P53041; purified PP5c, OMFP substrate fluorescence; inhibition, % at 6.7 µM; 0.18% of 320,000 active; AID 1987;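 active = inhibition above the campaign's mean inhibition across all tested compounds plus 3 SD, cut at about 9.5% in these data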;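 note: 0% = DMSO only and 100% = 100 µM cantharidin control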
JMJD2C inh: blocks human GASC-1 demethylase activity; Q9H3R0; GST-JMJD2C(1-420) H3K9me3 demethylation, DELFIA europium; inhibition, % at 2.35 µM; 0.069% of 330,000 active; AID 2099;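 active = more than half of a compound's replicate wells show inhibition beyond 50%, single wells judged on their own value; inconclusive = some, but no more than half, of replicates pass 50% inhibition; inactive = no replicate passes 50% inhibition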;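 note: signal counts dimethyl H3K9 product captured on neutravidin plate; 0% = median of DMSO wells and 100% = 0.3 times that DMSO median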
Target sequence (Q9H3R0 1-420 limits assumed): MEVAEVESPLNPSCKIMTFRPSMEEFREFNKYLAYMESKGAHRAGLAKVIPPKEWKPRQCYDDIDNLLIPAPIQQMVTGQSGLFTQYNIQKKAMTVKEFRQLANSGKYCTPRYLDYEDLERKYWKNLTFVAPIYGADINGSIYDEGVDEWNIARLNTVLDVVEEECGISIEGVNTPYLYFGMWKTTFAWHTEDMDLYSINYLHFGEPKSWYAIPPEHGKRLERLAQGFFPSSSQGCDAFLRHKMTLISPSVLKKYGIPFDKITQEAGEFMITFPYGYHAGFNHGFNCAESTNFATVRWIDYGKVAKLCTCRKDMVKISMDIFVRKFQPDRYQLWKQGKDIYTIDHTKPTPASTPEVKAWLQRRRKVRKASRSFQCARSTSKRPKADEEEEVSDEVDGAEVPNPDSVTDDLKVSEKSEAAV
Rev-erbA mod: modulates human Rev-erb alpha binding to DNA. Rev-erbα–FITC-DNA binding, fluorescence polarization, 90 min. 0.79% of 370,000 active. activity, % at 10 µM. AID 1259318;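 active = activity above about 14%, limit read from the data; passing the limit was not always enough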;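 note: 0% = DMSO wells with 35 nM protein and 100% = DMSO wells with 750 nM protein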
KLK7 act conf: confirmation of human kallikrein-7 zymogen activators; shares compounds with KLK7 zymogen act; purified proKLK7, EDANS-DABCYL substrate fluorescence; scaled: vehicle 0, mature enzyme 100; activation, % at 7 µM; 68% of 3,200 active; AID 686949;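 active = activation, as change over the incubation, above the mean of all tested compounds plus 3 SD, cut at about 13% in these data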
EDANS-DABCYL int: counter-screen for kallikrein-7 activators: EDANS-DABCYL optical interference; shares compounds with KLK7 zymogen act; EDANS-DABCYL substrate fluorescence interference, no enzyme, 4 h; solvent 0%, active enzyme control 100%; activation, % at 7 µM; 80% of 3,200 active; AID 686952;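 active = activation above the all-compound mean plus 3 SD, ignoring values outside control-based bounds, cut at about 4.8% in these data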;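 note: value is the 4 h activation minus the activation read at time zero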
K7 EDANS ctr: counter-screen for kallikrein-7 activators: EDANS-DABCYL interference, dose response; shares compounds with KLK7 zymogen act; EDANS-DABCYL peptide fluorescence interference, no enzyme; AID 720493; 20% of 250 active; EC50, µM;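 active = compounds that raise the fluorescence signal in this interference counterscreen, with EC50 at or below 10 µM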;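 note: intact quenched peptide substrate alone read at 355 nm excitation and 520 nm emission; signal is fluorescence gain from T0 to T4 after four hours at room temperature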
The depositor's hits bear a star; i = inactive; u = inconclusive; x = not tested or not shown.

SMILES	PG9 Ab binder	PP1 counter	KLK7 zymogen act	PP5 primary	JMJD2C inh	Rev-erbA mod	KLK7 act conf	EDANS-DABCYL int	others
COc1ccc(NC(=O)COc2ccc(/C=N/NC(=O)c3cccnc3)cc2OC)cc1	2	0	20*	0	9	1	-272	-182
CCCNC(=S)Nc1ccc2nc(-c3ccccn3)c(-c3ccccn3)nc2c1	-4	2	16*	1	2	8	44*	54*
CCC(C)(C)C(=O)N1CCC(C(=O)NC2CCCc3ccccc32)CC1 (centres undefined)	x	x	0	x	x	0	x	x
Cc1ccc(-n2c(-c3cccs3)nc3nc4ccccc4nc32)cc1	0	4	-1	1	-1	-2	x	x
O=C(N[C@@H](Cc1cccnc1)C(=O)N1CCC[C@H]1C(=O)NC1CCCC1)c1cccs1	0	x	0	x	x	-2	x	x
Cc1ccc(S(=O)(=O)c2c(N)n(Cc3ccco3)c3nc4ccccc4nc23)cc1	0	2	-32	3	-1	6	x	x
O=C(C(=O)N1CCN(S(=O)(=O)c2ccc(Cl)cc2)CC1)c1cccc(C(F)(F)F)c1	0	x	0	x	x	-7	x	x
COC(=O)C1=C(C)N(Cc2ccccc2C(F)(F)F)C(=NCc2ccc(C(F)(F)F)cc2)NC1c1ccc(C(F)(F)F)cc1 (centres undefined)	-4	x	0	x	x	1	x	x
Cc1cccn2c(=O)c3cc(C(=O)NCC4CCCO4)c(=N)n(C4CCCC4)c3nc12 (centres undefined)	-1	-6	81*	2	14	0	-45	-56
Cc1nn(-c2ccccc2)c2c1cc1c(=O)n(C)c(=O)nc-1n2-c1ccccc1F	-1	-3	13*	4	9	2	18*	9.1*	K7 EDANS ctr=>70
CCCCCNc1nc(NCCCO)c(C#N)c2c1CN(C)CC2	-4	0	20*	2	-5	-1	17*	23*
C[C@H](O)[C@@H]1C(=O)N2CCc3c([nH]c4ccccc34)[C@@H]2C[C@@H]1N(C)S(=O)(=O)c1ccccc1	-1	x	59*	x	x	0	43*	37*	K7 EDANS ctr=7.5*
Cc1cc(C)c(NC(=O)COC(=O)c2cccc3c2C(=O)c2ccccc2C3=O)c(C)c1	-1	5	0	4	3	6	x	x
C=CCNc1nc(NCc2ccccc2)c(C#N)c2c1CN(C)CC2	-1	1	14*	3	-3	5	20*	15*	K7 EDANS ctr=i
COc1ccc(C2Nc3ccccc3C(=O)N2NS(=O)(=O)c2ccc(C)cc2)cc1OC (centres undefined)	1	0	31*	0	-19	-2	8	7.1*
C[C@@H]1OC(C2CCCCC2)N(C)[C@H]2C[C@H]3c4cc(-c5ccc6c(c5)OCO6)ccc4CCN3C[C@@H]12 (some centres undefined)	x	x	0	x	x	1	x	x
COc1ccc(C(=O)NC(=S)Nc2ccc(N3CCCC3)cc2)cc1	-3	-1	0	-1	2	-5	x	x
O=C(O)c1ccc(-c2nc(-c3ccccc3)c(-c3ccccc3)[nH]2)cc1	0	4	46*	4	4	-2	79*	81*
CC(=O)NC(c1ccc(Cl)cc1Cl)c1ccc2cccnc2c1O (centres undefined)	1	x	0	x	-7	2	x	x
CCCC1C2CN(C(C)C)CC=C2C(C#N)=C(N)C1(C#N)C#N (centres undefined)	-2	2	24*	4	0	9	12	14*
Cc1cccn2c(=O)c3cc(C#N)c(=NC(=O)c4ccccc4)n(Cc4ccco4)c3nc12	0	12	45*	2	14	-1	27*	17*	K7 EDANS ctr=7.8*
Cc1c(Cc2ccccc2)c(=O)oc2cc(O)cc(O)c12	1	2	55*	4	3	2	64*	76*
COc1ccc2[nH]c(=O)c(C(c3nnnn3CC3CCCO3)N3CCc4ccccc4C3)cc2c1 (centres undefined)	-1	-2	20*	-1	0	3	11	9.9*
CCOc1cccc(-c2nnc3n2N=C(c2ccc(OC)cc2)CS3)c1	x	x	0	x	x	6	x	x
CN(C)c1cccc2c(S(=O)(=O)NCC3CCN(C(=O)C(=O)c4cccs4)CC3)cccc12	0	x	-1	x	x	-3	x	x
SMILES	PG9 Ab binder	PP1 counter	KLK7 zymogen act	PP5 primary	JMJD2C inh	Rev-erbA mod	KLK7 act conf	EDANS-DABCYL int	others
COC(=O)c1cccc(OC[C@@H](O)CN2CCC(C(O)(c3ccccc3)c3ccccc3)CC2)c1	x	x	0	x	x	2	x	x
Cc1oc2c(CN3CCOCC3)c(O)ccc2c(=O)c1-c1ccc(Cl)cc1	1	2	49*	3	-14	-3	7	6.1*
CC(=O)Nc1ccc(C=NNc2ccc([N+](=O)[O-])cc2S(=O)(=O)Nc2ccccc2C(=O)O)cc1	2	x	-1	x	6	0	x	x
CC(=O)c1cccc(NC(=O)CSc2n[nH]c(=O)n2C2CC2)c1	1	x	52*	x	-1	-4	-1	1
CC(=O)Nc1nc2n(n1)C(c1ccc(F)cc1)C=C(c1ccccc1)N2 (centres undefined)	-1	-2	22*	3	8	-3	-23	0
Nc1c(-c2ccccc2)nc(Cl)nc1-c1ccccc1	0	-2	42*	3	52	1	78*	78*
Cc1ccc(C=Nc2ccccc2C(N)=O)cc1	0	-5	19*	1	-11	-4	40*	31*	K7 EDANS ctr=>70
CCC(C)NC(=O)c1cc2cc3ccc(OC)cc3nc2s1 (centres undefined)	1	0	30*	3	-7	-6	3	5.7*
CC(C#N)(NC(=O)COC(=O)c1ccccc1NCCO)C1CC1 (centres undefined)	-1	-3	19*	1	0	-3	25*	34*
C[C@H]1CC2C([C@@H](O)C[C@@]3(C)C2CC[C@]3(O)C(=O)CO)[C@@]2(C)C=CC(=O)C=C12 (some centres undefined)	x	x	x	x	x	2	x	x
Cc1nc(N2CCC(C)CC2)c2oc3ccccc3c2n1	1	-1	0	6	6	1	x	x
CCc1cc(=O)oc2c3c(cc(OCC(=O)NCCN4CCOCC4)c12)OC(C)(C)CC3	1	-2	39*	3	-3	0	10	3
COc1cccc2[nH]c3c(N4CCC5(CC4)OCCO5)ncnc3c12	1	-2	39*	1	-17	-7	38*	45*
COc1ccc2cc(-c3ccccc3)c(=O)oc2c1	3	-3	23*	3	12	-6	82*	74*
Oc1ccc2ccccc2c1C=Nc1ccccc1-c1nc2ccccc2[nH]1	0	0	38*	2	-2	-2	-43	-39
CN1c2ccccc2Oc2nnc(Cl)cc21	3	-1	13*	3	-5	2	28*	34*
